The term AC50 denotes the midpoint of the concentration-response curve, whichever way the signal moves.

From PubChem BioAssay (EPA / NIEHS) come the findings set out here.

Values joined by “and” are separate entries in the source; they are usually repeats but may differ in a detail not shown here. Identical values can stand only once. Inconclusive results are not listed. Where a structure was tested more than once in an assay, its records may differ in their call. Active and inactive are the calls of the source. How the source made its calls, unless noted: active means hit-call score of the fitted dose curve at least 0.9, where 1 is the maximum; inactive means score below 0.9.

In assay [1] the target is Retinoic acid receptor RXR-alpha (Homo sapiens) (UniProt P19793). The assay is described as follows: ATG_RXRa_TRANS: Attagene TRANS-FACTORIAL HepG2 Assay for human Retinoid X Receptor alpha (RXRa) (AID 2283012; active means hit-call score of the fitted dose curve at least 0.9, where 1 is the maximum). The method, boiled down:
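Read-out: fluorescent reporter-transcript fragments quantified by capillary electrophoresis after RT-PCR. Transiently transfected HepG2 cells carrying GAL4-UAS reporters and NR-GAL4 chimeras were exposed to chemical for 24 h; activity scored as increase over DMSO.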

Assay [2] addresses human Retinoid X Receptor beta (RXRb), RXRB (gene 6257) (UniProt P28702). Kind of assay: ATG_RXRb_TRANS: Attagene TRANS-FACTORIAL HepG2 Assay for human Retinoid X Receptor beta (RXRb) (AID 2283013; active means hit-call score of the fitted dose curve at least 0.9, where 1 is the maximum). The method, boiled down: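 Read-out: reporter mRNA induction via RT-PCR plus capillary electrophoresis fluorescence, analysed as signal increase relative to DMSO. Cells were human HepG2, transiently transfected with GAL4-UAS reporter constructs and chimeric receptor-Gal4 fusions, dosed for 24 h.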

For assay [3], the target named is human Thyroid Receptor alpha (THRa1), THRA (gene 7067) (UniProt P10827). Kind of assay: ATG_THRa1_TRANS: Attagene TRANS-FACTORIAL HepG2 Assay for human Thyroid Receptor alpha (THRa1) (AID 2283014; active means hit-call score of the fitted dose curve at least 0.9, where 1 is the maximum). The method, boiled down:
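Measured here is mRNA from a GAL4-UAS reporter in transfected HepG2 cells carrying a Gal4-fused receptor, 24 h post-dose. DMSO served as negative control and baseline.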

Read-out in assay [4]: E-selectin (Homo sapiens) (UniProt P16581)
Kind of assay: BSK_3C_Eselectin: BioMAP Diversity Plus: 3C Assay for Eselectin Biomarker Activity (AID 2283015).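 On outcome: cell surface E-selectin protein quantified by ELISA 24 h after dosing.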 Conditions: primary human endothelial cells (HUVEC); actives raise or lower the signal. The method, boiled down: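 Endpoint derived by bidirectional fitting against DMSO vehicle; signal is ELISA-detected E-selectin from primary HUVEC at 24 h post-dosing, with parallel SRB staining (0.1% SRB, 560 nm) flagging cytotoxicity.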

Read-out in assay [5]: Interleukin-1 alpha (IL1a), IL1A (gene 3552)
The assay is described as follows: BSK_BE3C_IL1a: BioMAP Diversity Plus: BE3C Assay for Interleukin-1 alpha (IL1a) Biomarker Activity (AID 2283016). Conditions: primary human bronchial epithelial cells; actives raise or lower the signal. The procedure, abridged: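 ELISA read-out of IL-1a from human lung bronchial epithelial primary cells, 24 h post-dose. Gain or loss of signal fitted relative to DMSO negative control.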

Read-out in assay [6]: Monocyte Chemoattractant Protein-1 (MCP1), CCL2 (gene 6347)
The assay is described as follows: BSK_3C_MCP1: BioMAP Diversity Plus: 3C Assay for Monocyte Chemoattractant Protein-1 (MCP1) Biomarker Activity (AID 2283017). Conditions: primary human endothelial cells (HUVEC); actives raise or lower the signal. The procedure, abridged: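 Using human vascular primary endothelium, researchers measured MCP-1 by ELISA 24 h after treatment, with DMSO serving as negative control for bidirectional fitting.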

Read-out in assay [7]: Monocyte Chemoattractant Protein-1 (MCP1), CCL2 (gene 6347)
Kind of assay: BSK_4H_MCP1: BioMAP Diversity Plus: 4H Assay for Monocyte Chemoattractant Protein-1 (MCP1) Biomarker Activity (AID 2283018). Conditions: primary human endothelial cells (HUVEC); actives raise or lower the signal. The method, boiled down: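 HUVEC primary cells, 24 h post-dose, MCP-1 by ELISA. Gain or loss of signal fitted bidirectionally vs DMSO baseline. Cytotoxicity: SRB stain (0.1% after 10% TCA fixation), read 560 nm, parallel cultures.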

Read-out in assay [8]: Human Leukocyte Antigen - DR isotype (HLADR), HLA-DRA (gene 3122)
Kind of assay: BSK_3C_HLADR: BioMAP Diversity Plus: 3C Assay for Human Leukocyte Antigen - DR isotype (HLADR) Biomarker Activity (AID 2283019).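 On outcome: ELISA of cell-surface HLA-DR on HUVEC 24 h after dosing.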 The note with it: primary human endothelial cells (HUVEC); actives raise or lower the signal. The method, boiled down:
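Compound added to primary HUVEC cultures, 24 h incubation, then HLA-DR determined by ELISA; endpoint derived by bidirectional fitting relative to DMSO negative control.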

Read-out in assay [9]: Monokine induced gamma interferon (MIG), CXCL9 (gene 4283)
Kind of assay: BSK_3C_MIG: BioMAP Diversity Plus: 3C Assay for Monokine induced gamma interferon (MIG) Biomarker Activity (AID 2283021). Conditions: primary human endothelial cells (HUVEC); actives raise or lower the signal. The method, boiled down:
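HUVEC, 3C system; 24 h chemical exposure; MIG by ELISA; bidirectional fit vs DMSO baseline.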

Assay [10] in a line: BSK_3C_SRB: Viability Assessment in the BioMAP Diversity Plus: 3C Assay (AID 2283023).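 Further: cells read 24 h after compound dosing; fitted both ways against DMSO so a hit may be signal rise or drop.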 The note with it: primary human endothelial cells (HUVEC). The procedure, abridged: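 Overt cytotoxicity is gauged in parallel confluent HUVEC cultures by SRB total-protein staining at the time of biomarker measurement, 24 h after dosing. Gain or loss of signal is fitted versus DMSO.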
Read-out in assay [11]: Matrix Metallopeptidase 1 (MMP1), MMP1 (gene 4312)
The assay is described as follows: BSK_BE3C_MMP1: BioMAP Diversity Plus: BE3C Assay for Matrix Metallopeptidase 1 (MMP1) Biomarker Activity (AID 2283024). The note with it: primary human bronchial epithelial cells; actives raise or lower the signal. The method, boiled down: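 ELISA read-out of MMP1 in human lung bronchial epithelial primary cultures, 24 h post-dose; bidirectional curve fit vs DMSO baseline, gain or loss of signal scored.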

The nature of assay [12]: BSK_3C_Vis: BioMAP Diversity Plus: 3C Assay for Morphology Visualization (AID 2283025).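 Further: fitted both ways so gain or loss versus DMSO counts.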 The note with it: primary human endothelial cells (HUVEC). The method, boiled down: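 HUVEC, 3C system; light microscopy of morphology at 24 h post-dose. Bidirectional fit vs DMSO baseline. Secondary readout, background-control function.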
Read-out in assay [13]: Pselectin, SELP (gene 6403)
Kind of assay: BSK_4H_Pselectin: BioMAP Diversity Plus: 4H Assay for Pselectin Biomarker Activity (AID 2283026). Conditions: primary human endothelial cells (HUVEC); actives raise or lower the signal. The procedure, abridged: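 HUVEC, 24 h chemical exposure; P-selectin read by ELISA. Bidirectional curve fit vs DMSO baseline; gain or loss of signal scored.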

Assay [14] is described as follows: BSK_4H_SRB: Viability Assessment in the BioMAP Diversity Plus: 4H Assay (AID 2283027).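 Further: cells exposed to compound for 24 h before staining.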 The note with it: primary human endothelial cells (HUVEC). The procedure, abridged:
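Cytotoxicity readout: sulforhodamine B (0.1%) staining of total protein after 10% TCA fixation, measured at 560 nm in human umbilical vein endothelium at 24 h. DMSO set the baseline; fitting was bidirectional.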

The nature of assay [15]: BSK_BE3C_SRB: Viability Assessment in the BioMAP Diversity Plus: BE3C Assay (AID 2283028).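 Further: measured 24 h after chemical dosing.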 Conditions: primary human bronchial epithelial cells. The method, boiled down:
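SRB total-protein staining (0.1%, after TCA fixation) of chemically dosed human bronchial epithelial primary cells at 24 h; DMSO serves as the negative control for bidirectional curve fitting.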

Read-out in assay [16]: Thrombomodulin, THBD (gene 7056)
Kind of assay: BSK_3C_Thrombomodulin: BioMAP Diversity Plus: 3C Assay for Thrombomodulin Biomarker Activity (AID 2283029). Conditions: primary human endothelial cells (HUVEC); actives raise or lower the signal. The method, boiled down: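 HUVEC, 3C conditions; compound 24 h; thrombomodulin by ELISA; bidirectional curve fit vs DMSO baseline; parallel SRB total-protein staining for cytotoxicity.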

Read-out in assay [17]: Urokinase-type plasminogen activator receptor (uPAR), PLAUR (gene 5329)
Kind of assay: BSK_4H_uPAR: BioMAP Diversity Plus: 4H Assay for Urokinase-type plasminogen activator receptor (uPAR) Biomarker Activity (AID 2283030). Conditions: primary human endothelial cells (HUVEC); actives raise or lower the signal. The method, boiled down: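 Endpoint derived via bidirectional curve fitting against DMSO baseline; readout was ELISA detection of uPAR on umbilical vein endothelial cells at 24 h post-treatment, with SRB-stained parallel cultures assessing cytotoxicity.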

Read-out in assay [18]: Vascular endothelial growth factor receptor 2 (Homo sapiens) (UniProt P35968)
The assay is described as follows: BSK_4H_VEGFRII: BioMAP Diversity Plus: 4H Assay for Vascular endothelial growth factor receptor 2 (VEGFR2) Biomarker Activity (AID 2283031). Conditions: primary human endothelial cells (HUVEC); actives raise or lower the signal. The procedure, abridged:
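In this multiplexed HUVEC system, biomarker ELISA was performed after 24 h chemical exposure. Parallel SRB staining (TCA fixation, 560 nm) tracked cytotoxicity; DMSO served as baseline.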

Assay [19] addresses human Vitamin D Receptor (VDR), VDR (gene 7421) (UniProt P11473). The assay is described as follows: ATG_VDR_TRANS: Attagene TRANS-FACTORIAL HepG2 Assay for human Vitamin D Receptor (VDR) (AID 2283022; active means hit-call score of the fitted dose curve at least 0.9, where 1 is the maximum). The procedure, abridged: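 Multiplexed TRANS reporter in HepG2; 24 h treatment; reporter mRNA by RT-PCR plus capillary electrophoresis; upregulation scored relative to DMSO.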

human Thyroid Receptor alpha (THRa1), THRA (gene 7067), sequence (P10827 whole entry, looked up, the tested form may be a part): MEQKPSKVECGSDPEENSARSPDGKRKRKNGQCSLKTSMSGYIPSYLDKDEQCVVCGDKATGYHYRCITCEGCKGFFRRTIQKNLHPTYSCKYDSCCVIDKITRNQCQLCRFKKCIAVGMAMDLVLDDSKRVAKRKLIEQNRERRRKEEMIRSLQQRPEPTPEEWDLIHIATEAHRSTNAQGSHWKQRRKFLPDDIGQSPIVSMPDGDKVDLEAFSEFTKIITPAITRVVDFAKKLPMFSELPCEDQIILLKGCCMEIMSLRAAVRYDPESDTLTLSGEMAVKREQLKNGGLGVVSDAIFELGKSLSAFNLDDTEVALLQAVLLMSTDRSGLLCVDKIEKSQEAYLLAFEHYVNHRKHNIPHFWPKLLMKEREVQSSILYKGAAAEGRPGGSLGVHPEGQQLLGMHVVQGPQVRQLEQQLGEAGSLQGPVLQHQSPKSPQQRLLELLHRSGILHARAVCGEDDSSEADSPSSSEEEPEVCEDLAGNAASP
Retinoic acid receptor RXR-alpha (Homo sapiens), sequence (P19793 whole entry, looked up, the tested form may be a part): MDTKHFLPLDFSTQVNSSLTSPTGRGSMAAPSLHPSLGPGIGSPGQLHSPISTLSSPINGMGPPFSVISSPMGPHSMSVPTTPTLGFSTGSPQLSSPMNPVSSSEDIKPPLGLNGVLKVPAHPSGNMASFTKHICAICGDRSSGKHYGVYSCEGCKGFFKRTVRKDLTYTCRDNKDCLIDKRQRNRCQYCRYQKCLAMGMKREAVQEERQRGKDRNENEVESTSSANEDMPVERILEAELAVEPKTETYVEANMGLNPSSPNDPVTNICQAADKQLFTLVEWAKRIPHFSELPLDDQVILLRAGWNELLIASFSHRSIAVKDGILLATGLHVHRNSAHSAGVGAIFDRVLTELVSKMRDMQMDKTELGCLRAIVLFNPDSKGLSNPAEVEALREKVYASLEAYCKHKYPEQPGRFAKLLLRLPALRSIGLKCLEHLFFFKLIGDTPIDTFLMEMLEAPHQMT
human Vitamin D Receptor (VDR), VDR (gene 7421), sequence (P11473 whole entry, looked up): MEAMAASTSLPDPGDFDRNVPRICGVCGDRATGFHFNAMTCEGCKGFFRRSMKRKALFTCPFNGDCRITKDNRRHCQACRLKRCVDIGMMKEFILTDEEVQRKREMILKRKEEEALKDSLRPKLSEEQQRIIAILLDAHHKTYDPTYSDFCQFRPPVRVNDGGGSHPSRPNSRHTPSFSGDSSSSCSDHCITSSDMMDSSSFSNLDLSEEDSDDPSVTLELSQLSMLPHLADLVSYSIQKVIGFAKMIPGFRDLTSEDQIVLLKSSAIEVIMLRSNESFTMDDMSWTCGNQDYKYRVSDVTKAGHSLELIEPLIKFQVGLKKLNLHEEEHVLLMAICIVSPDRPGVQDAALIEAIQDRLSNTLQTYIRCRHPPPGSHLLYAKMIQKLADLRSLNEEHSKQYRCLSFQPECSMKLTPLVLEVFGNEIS
E-selectin (Homo sapiens), sequence (P16581 whole entry, looked up): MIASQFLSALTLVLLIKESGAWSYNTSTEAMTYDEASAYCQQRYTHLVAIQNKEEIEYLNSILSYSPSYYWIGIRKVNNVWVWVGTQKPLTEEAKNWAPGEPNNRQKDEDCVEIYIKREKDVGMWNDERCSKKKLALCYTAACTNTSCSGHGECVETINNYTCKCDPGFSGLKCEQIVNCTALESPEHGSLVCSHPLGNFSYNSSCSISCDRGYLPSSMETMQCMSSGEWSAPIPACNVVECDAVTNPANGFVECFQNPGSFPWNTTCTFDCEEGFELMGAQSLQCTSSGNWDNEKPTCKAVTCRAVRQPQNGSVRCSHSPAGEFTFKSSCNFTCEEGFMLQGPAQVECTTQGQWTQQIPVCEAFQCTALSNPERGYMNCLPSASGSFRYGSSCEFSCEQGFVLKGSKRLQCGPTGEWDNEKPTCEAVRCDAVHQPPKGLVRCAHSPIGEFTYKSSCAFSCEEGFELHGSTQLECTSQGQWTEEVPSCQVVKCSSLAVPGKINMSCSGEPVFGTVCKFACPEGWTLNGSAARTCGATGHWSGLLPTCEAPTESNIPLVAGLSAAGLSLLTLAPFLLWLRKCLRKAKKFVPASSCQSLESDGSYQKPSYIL
human Retinoid X Receptor beta (RXRb), RXRB (gene 6257), sequence (P28702 whole entry, looked up, the tested form may be a part): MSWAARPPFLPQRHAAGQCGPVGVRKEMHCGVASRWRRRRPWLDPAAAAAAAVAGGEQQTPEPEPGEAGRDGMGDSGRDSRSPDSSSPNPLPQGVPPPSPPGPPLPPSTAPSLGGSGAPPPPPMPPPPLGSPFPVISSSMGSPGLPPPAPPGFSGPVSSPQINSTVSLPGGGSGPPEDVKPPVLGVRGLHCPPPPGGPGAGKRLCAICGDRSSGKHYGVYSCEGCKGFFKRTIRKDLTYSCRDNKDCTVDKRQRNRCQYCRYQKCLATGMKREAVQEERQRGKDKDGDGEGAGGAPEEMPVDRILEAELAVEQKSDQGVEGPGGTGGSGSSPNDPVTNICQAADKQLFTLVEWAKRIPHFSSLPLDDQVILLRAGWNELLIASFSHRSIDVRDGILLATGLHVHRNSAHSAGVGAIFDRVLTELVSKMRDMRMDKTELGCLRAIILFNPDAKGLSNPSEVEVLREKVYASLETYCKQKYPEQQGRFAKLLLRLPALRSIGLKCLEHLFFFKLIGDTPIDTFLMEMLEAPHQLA

With `CCC(C)OC(=O)N1CCCCC1CCO` (stereo unspecified), the molecule was called inactive in [1], in assay [2], in assay [3], in assay [4], in [5] and in assay [6]. Moreover, the result in [7], in [8], in assay [9], in [10], in assay [11] and in assay [12] was inactive. Besides, the outcome in assay [13], in assay [14], in [15], in [16], in [17] and in [18] was inactive. In [5], the AC50 was 0.981 µM (active).

`CCOC(=O)c1ccc(O)cc1`: the molecule was classed as inactive in assay [1], in assay [2], in assay [3], in [4], in assay [5] and in [6]. Besides, the outcome in assay [7], in assay [8], in [9], in assay [19], in assay [10] and in [11] was inactive. Besides, the result in assay [12], in assay [13], in assay [14], in assay [15], in [16] and in [17] was inactive. For the same molecule, in [18], the outcome was inactive.

As to `O=C(c1ccccc1)C1CCCCC1`, the molecule was classed as inactive in [1], in assay [2], in assay [3], in assay [4], in [5] and in [6]. The outcome in [7], in assay [8], in assay [9], in assay [19], in assay [10] and in assay [11] was inactive. Moreover, the outcome in [12], in assay [13], in [14], in assay [15], in [16] and in assay [17] was inactive. Moreover, the outcome in assay [18] was inactive. In addition, the AC50 in assay [2] was 121 µM (active) and 57 µM (active) and 100 µM (active).

In the case of `CCCOC(=O)NCCCN(C)C`, the call in [1], in [2], in assay [4], in [5], in assay [6] and in assay [7] was inactive. The outcome in [8], in assay [9], in assay [19], in [10], in assay [11] and in assay [12] was inactive. In addition, the outcome in assay [13], in [14], in assay [15], in [16], in assay [17] and in [18] was inactive.

As for `CCCN(CCC)C(=O)SCC`, the molecule was called inactive in assay [1], in assay [2], in assay [3], in assay [4], in [5] and in [6]. Moreover, the outcome in [7], in assay [8], in assay [9], in [19], in assay [10] and in assay [11] was inactive. The result in assay [12], in assay [13], in assay [14], in [15], in [16] and in assay [17] was inactive. For the same molecule, the outcome in [18] was inactive.

As to `CC(=O)[C@H]1CC[C@H]2[C@@H]3CCC4=CC(=O)CC[C@]4(C)[C@H]3CC[C@]12C`, the molecule was classed as inactive in assay [1], in assay [5], in [9], in [19], in assay [14] and in assay [15]. Besides, in assay [16], the outcome was inactive. Besides, the AC50 in assay [4] is 10.1 µM (active); in assay [6], 8.12 µM (active); in assay [7], 12.7 µM (active); in assay [8], 20 µM (active); in assay [10], 6.1 µM (active); in assay [11], 7.49 µM (active). For the same molecule, the AC50 is 9.8 µM (active) in assay [12], 31.9 µM (active) in assay [13] and 10 µM (active) in assay [17].
